Screening results (PubChem BioAssay)
In the library only some 2% were active in any assay of this set; here they are far more common.
MCL1 BIM primary = MCL1-BIM-BH3 interaction inhibition (human). hit rate 0.68% among 320,000. Q07820. inhibition, % at 10.9 µM. GST-MCL1 / FITC-Bim-BH3 fluorescence polarization;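 active = inhibition above the mean inhibition of all tested compounds plus 3 SD, set per campaign, cut at about 40% in these data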;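 also: 0% = DMSO wells and 100% = unlabeled Bim-BH3 peptide control; higher means more loss of mP so more displacement of Bim peptide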
Target sequence (Q07820 whole entry, looked up): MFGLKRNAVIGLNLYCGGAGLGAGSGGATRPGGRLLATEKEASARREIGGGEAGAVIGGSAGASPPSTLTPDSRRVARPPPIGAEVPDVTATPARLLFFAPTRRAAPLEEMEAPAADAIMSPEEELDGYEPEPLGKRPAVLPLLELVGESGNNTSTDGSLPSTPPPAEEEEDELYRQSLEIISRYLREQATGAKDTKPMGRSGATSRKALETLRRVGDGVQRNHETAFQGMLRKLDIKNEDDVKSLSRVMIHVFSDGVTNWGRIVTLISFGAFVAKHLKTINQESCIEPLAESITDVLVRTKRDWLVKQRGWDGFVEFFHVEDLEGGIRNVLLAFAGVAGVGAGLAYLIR
Mcl1 Bid PPI = disrupts binding of human Mcl-1 to Bid peptide; Q07820; TR-FRET Mcl-1/Bid-Dy647 peptide binding, 1536-well; inhibition, % at 21.7 µM; hit rate 0.97% among 220,000; AID 1021;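 active = compounds that cut the binding signal by more than half at the single screening dose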;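 also: His-tagged Mcl-1 with europium anti-His antibody binding Bid BH3 peptide; 0% = Mcl-1 plus peptide wells and 100% = peptide-only wells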
Mcl1 Noxa PPI = Mcl-1/Noxa interaction inhibition | Q07820 | TR-FRET Mcl-1/Noxa peptide binding, 2 h | inhibition, % at 21.7 µM | hit rate 1.5% among 220,000;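 active = compounds that cut the protein-peptide binding signal by more than 50% relative to plate controls in a single-dose test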;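 also: His-tagged Mcl-1 with rhodamine Noxa BH3 peptide and terbium anti-His antibody; 0% = Mcl-1 plus Noxa peptide wells and 100% = peptide-only wells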
Mcl-1 Bim block = inhibitors of Bim-Mcl-1 interaction, human | inhibition, % at 10 µM | Bead-based flow cytometry, Bim peptide-Mcl-1 binding | Q07820 | hit rate 0.1% among 190,000; in the data active = inhibition above about 40%;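 also: 0% = no compound tracer wells and 100% = peptide blocker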
* hit, by the source's call.

For O=C(CSc1nc2ccccc2o1)N/N=C/c1ccc(O)c(O)c1 the results were MCL1 BIM primary 21, Mcl1 Bid PPI -132 and Mcl1 Noxa PPI 37.
`CC[C@H](C)/C=C(C)/C=C/C1=CC2=CC(=O)[C@]3(C)OC(=O)[C@@H](C(C)=O)[C@@H]3C2=CO1` gave MCL1 BIM primary 47*, Mcl1 Bid PPI -13, Mcl1 Noxa PPI 4 and Mcl-1 Bim block 1.
For O=C(CC12CC3CC(CC(C3)C1)C2)NCc1ccc(F)cc1 the results were MCL1 BIM primary -6.
`Cn1c(-[n+]2c(-c3ccccc3)cc(-c3ccccc3)cc2-c2ccccc2)nc2cc([N+](=O)[O-])ccc21` gave MCL1 BIM primary -21, Mcl1 Bid PPI -22, Mcl1 Noxa PPI 64* and Mcl-1 Bim block -2.
COc1ccc(C(=O)/C=C/c2ccc(N3CCCCC3)c([N+](=O)[O-])c2)c(OC)c1 was read as MCL1 BIM primary -9, Mcl1 Bid PPI -11, Mcl1 Noxa PPI 5 and Mcl-1 Bim block -2.
Screening O=C(c1ccc2ccccc2c1)C1CCCN(S(=O)(=O)c2cccnc2)C1 (stereo unspecified) returned MCL1 BIM primary 7, Mcl1 Bid PPI -73, Mcl1 Noxa PPI -1 and Mcl-1 Bim block 0.
Screening COc1ccc(N=C2S/C(=C\c3ccc(OC(C)C(=O)O)c(OC)c3)C(=O)N2CCc2c[nH]c3ccccc23)cc1 (stereo unspecified) returned Mcl1 Bid PPI -16, Mcl1 Noxa PPI 82* and Mcl-1 Bim block 2.
Screening O=C(N/N=C/C(Cl)=C/c1ccc([N+](=O)[O-])cc1)C(=O)Nc1ccccc1C(=O)O returned MCL1 BIM primary 7, Mcl1 Bid PPI -1 and Mcl1 Noxa PPI 56*.
Screening CN1CCc2c(sc3c2C(=O)NC(c2ccco2)N3)C1 (stereo unspecified) returned MCL1 BIM primary 40, Mcl1 Bid PPI -24, Mcl1 Noxa PPI 24 and Mcl-1 Bim block -1.
For CCOc1ccc(NC(=O)CCn2c(=O)[nH]c3ccsc3c2=O)cc1 the results were MCL1 BIM primary 1, Mcl1 Bid PPI -23, Mcl1 Noxa PPI 3 and Mcl-1 Bim block 1.
Screening COC(=O)c1ccc(NC(=O)CNc2ccccc2)cc1 returned MCL1 BIM primary 2, Mcl1 Bid PPI -41, Mcl1 Noxa PPI 25 and Mcl-1 Bim block 0.
`CCCCn1c(NC(=O)c2ccc(F)cc2)c(C#N)c2nc3ccccc3nc21` gave MCL1 BIM primary -14.
`CC(=O)c1ccc2c(c1)C1C=CCC1C(C(=O)O)N2` (stereo unspecified) gave Mcl1 Bid PPI -47, Mcl1 Noxa PPI 74* and Mcl-1 Bim block 3.
Screening O=C(Cc1cccs1)Nc1ccc(S(=O)(=O)N2CCCC2)cc1 returned MCL1 BIM primary 21, Mcl1 Bid PPI -19, Mcl1 Noxa PPI 63* and Mcl-1 Bim block 0.
Cc1c(C(=O)Nc2ccccc2)c2ccc(C(F)(F)F)cc2n1O was read as MCL1 BIM primary 2.
COc1ccccc1-c1ocnc1C(=O)N1CCN(S(=O)(=O)c2ccc(NC(C)=O)cc2)CC1 was read as MCL1 BIM primary 1.
`Nc1c(C(=O)c2ccccc2O)cnn1-c1ccc(S(=O)(=O)N2CCOCC2)cc1[N+](=O)[O-]` gave MCL1 BIM primary -13, Mcl1 Bid PPI 8, Mcl1 Noxa PPI 16 and Mcl-1 Bim block 0.
For COC(=O)C1=C(C)NC2=C(C1c1ccc(O)cc1)S(=O)(=O)c1ccccc12 (stereo unspecified) the results were MCL1 BIM primary 8, Mcl1 Bid PPI -11, Mcl1 Noxa PPI -3 and Mcl-1 Bim block 0.
`COc1cc(C2Nc3cccc4cccc(c34)N2)cc(OC)c1OC(C)=O` gave MCL1 BIM primary 46*, Mcl1 Bid PPI 12, Mcl1 Noxa PPI 82* and Mcl-1 Bim block 10.
`O=C(COC(=O)c1cc(S(=O)(=O)N2CCCCC2)ccc1N1CCOCC1)c1ccc(F)cc1` gave MCL1 BIM primary 1.
CCOc1ccc(C(=O)NC(=S)Nc2ccc(N3CCC(C)CC3)cc2)cc1[N+](=O)[O-] was read as Mcl1 Bid PPI 54*, Mcl1 Noxa PPI 45 and Mcl-1 Bim block -3.
For CCOc1ccccc1-n1c(=O)c2ccccc2c2ccccc2c1=O the results were MCL1 BIM primary -3, Mcl1 Bid PPI 54*, Mcl1 Noxa PPI 10 and Mcl-1 Bim block 6.
`CC(CC1C(C#N)=C(N)OC2=C1C(=O)CCC2)c1ccccc1` (stereo unspecified) gave MCL1 BIM primary -5, Mcl1 Bid PPI 60*, Mcl1 Noxa PPI 12 and Mcl-1 Bim block -1.
Nn1c(SCC(=O)NCCN2C(=O)CSC2=O)nnc1-c1ccc(OC(F)F)cc1 was read as MCL1 BIM primary -10.
O=C(O)Cn1nc2ccccc2n1 was read as MCL1 BIM primary -1, Mcl1 Bid PPI -8, Mcl1 Noxa PPI 3 and Mcl-1 Bim block 0.
For COc1ccc2cc(C3CC(c4cccs4)=NN3C(C)=O)c(Cl)nc2c1 (stereo unspecified) the results were MCL1 BIM primary 1, Mcl1 Bid PPI 54* and Mcl1 Noxa PPI 15.
`Cc1c(C(=O)N2CCOCC2)sc(NC(=O)CCl)c1C#N` gave MCL1 BIM primary 5.
Screening COc1cc(/C=C(\C#N)c2nc3ccccc3o2)ccc1O returned MCL1 BIM primary -93, Mcl1 Bid PPI -80 and Mcl1 Noxa PPI 32.
Nc1ccc(C2=Nc3cccc4cccc(c34)N2)cc1 was read as Mcl1 Bid PPI 10, Mcl1 Noxa PPI 77* and Mcl-1 Bim block 3.
For Cc1nc(COC(=O)c2ccc(CO)cc2)cs1 the results were MCL1 BIM primary 5, Mcl1 Bid PPI -24, Mcl1 Noxa PPI 4 and Mcl-1 Bim block -2.
For O=[N+]([O-])c1ccc2c(c1)ncn2-c1ccccc1 the results were MCL1 BIM primary 14, Mcl1 Bid PPI 82*, Mcl1 Noxa PPI -16 and Mcl-1 Bim block -1.
`COc1ccc2c(c1)CC/C(=C\Nc1ccc3c(c1)OCO3)C2=O` gave MCL1 BIM primary -27, Mcl1 Bid PPI -9, Mcl1 Noxa PPI 73* and Mcl-1 Bim block -4.
COC(=O)c1cc2sc(Cl)cc2n1CC(=O)Nc1cccc(SC)c1 was read as MCL1 BIM primary -4, Mcl1 Bid PPI 96*, Mcl1 Noxa PPI -7 and Mcl-1 Bim block 0.
For COc1ccc2c3c(cccc13)N(C)N=C2C the results were MCL1 BIM primary 87*, Mcl1 Bid PPI -46, Mcl1 Noxa PPI 87* and Mcl-1 Bim block 18.
For CCCCCCn1nc(C(=O)Nc2nc3c(s2)CCCC3)c2ccccc2c1=O the results were MCL1 BIM primary 0, Mcl1 Bid PPI 10, Mcl1 Noxa PPI 25 and Mcl-1 Bim block 45*.
For C=CCn1c(SCC(=O)Nc2sccc2C(N)=O)nc2sc(C)c(C)c2c1=O the results were MCL1 BIM primary 3, Mcl1 Bid PPI 52*, Mcl1 Noxa PPI 3 and Mcl-1 Bim block -3.
O=C(O)CSc1nnc(NC(=O)CN2CCOCC2)s1 was read as MCL1 BIM primary -1.
For COc1cccc(NCc2cc(=O)oc3cc(C)c(C(C)C)cc23)c1 the results were MCL1 BIM primary 5.
